Data on 109 compounds can be found in PubChem BioAssay AID485313 (National Center for Advancing Translational Sciences (NCATS), 2010).

The whole screen tested about 320,000 compounds, of which about 7,600 (2.4%) were called active. Inconclusive results (about 3%) are left out. The full list was thinned out, with actives kept by preference. Values without a mark were called inactive. Calls follow the shape of the dose curve; as a rule, active = well fitted activation curve with a large enough effect; inconclusive = small, poorly fitted or top-dose-only effect; inactive = no such curve, though single readings can be large or run the other way.
Potency is read from the fitted curve at half-maximal effect.

A short description of this test: qHTS Assay for NPC1 Promoter Activators. Also: nearly all actives have a fitted effect of over 60% in size.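 As to activation: reporter is driven by a mutant NPC1 promoter; % of control where 0% means no effect.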 The conditions noted are these: Huh7 NPC1 promoter luciferase reporter, 24 h; series mostly up to 9.22 µM; activation: at the top concentration. The procedure, abridged:
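Huh7 reporter cells (NPC1 promoter driving luciferase) are dosed with compound for 24 h at 37 °C, 5% CO2; luciferase detection reagent is then added and luminescence measured after 10 min at ambient temperature.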
(In general: Quantitative high-throughput screening tests each substance at several concentrations.)
For `Cc1ccc(F)cc1NC(=O)CSCc1c(C)noc1C`, the “activation” value was -4.22%.
Same read-out and setting: the same measure for `Cc1csc(=O)n1CCC(=O)OCC(=O)NNC(=O)c1ccc(Br)cc1`: -1.37%.
`CC(=O)C[C@@H](O)CC(=O)[C@H]1OC(=O)CCCCCCc2ccccc21`: the “activation” value was -2.8%.
In the case of `CCCCc1ccc(NC(=S)N2CCCC(CO)C2)cc1` (centres undefined), the Potency was 1.58 µM (active).
Turning to `COc1cc(SC)ccc1C(=O)Nc1cc(C)ccn1`, the Potency was 3.16 µM (active).
With `O=C(CN(c1cc(C(F)(F)F)ccc1Cl)S(=O)(=O)c1ccccc1)NCc1cccnc1`, the “activation” value was -7.53%.
On to `Cc1cccc(-n2cnc(C(=O)NNC(=S)Nc3ccccc3)c2)n1`, for which the “activation” value is -1.83%.
On to `CCCCn1c(N)c(N(CCC(C)C)C(=O)COC(=O)c2cccnc2OCC)c(=O)[nH]c1=O`, for which the “activation” value was -3.86%.
Take `CN(CC(=O)Nc1ccc(F)cc1)CC(=O)N1CCCCC1`: the “activation” value is -1.98%.
Turning to `CCN(CC)S(=O)(=O)c1ccc(OC)c(NC(=O)CCc2c(C)noc2C)c1`, the “activation” value is 0.937%.
In the case of `Cc1ccc(NC(=O)NC(=O)c2ccccc2)cc1F`, the Potency was 0.562 µM (active).
Turning to `CCc1noc(C)c1C(=O)Nc1nc2ccc(OC)cc2s1`, the “activation” value is 0.745%.
Regarding `CN(C)c1ccc(-c2nnc(-c3cccnc3)o2)cc1`, the Potency was 1.12 µM (active).
In the case of `CC(=O)Nc1ccc(NC(=O)CSc2nnc(C3CC3)n2-c2ccccc2)cc1`, the “activation” value is -5.77%.
Turning to `COc1ccc(OC)c(-c2csc(-c3cccs3)n2)c1`, the “activation” value is 9.23%.
The same measure, in the same setting: as for `O=C(CNC(=O)c1ccccc1)NCC(=O)OCC(=O)c1ccccc1`, the figure is -2.12%.
On to `O=S(=O)(Nc1ccc(-n2cnnn2)cc1)c1ccc(Cl)cc1`, for which the “activation” value is -2.86%.
Consider `CCNC(=O)N1CCN(S(=O)(=O)c2ccc3c(c2)OCCCO3)CC1`, for which the “activation” value was 5.22%.
For the compound `CN(C(=O)COC(=O)Cn1cnc2c1c(=O)n(C)c(=O)n2C)C1(C#N)CCCCC1`, the “activation” value was -0.17%.
On to `Cc1ccc(Nc2nnc(SC(C)C(=O)NC3CC3)s2)cc1` (centres undefined), for which the “activation” value was -0.133%.
For the compound `Cc1ccc(NC(=O)CNCc2ccccn2)cc1S(=O)(=O)N(C)C`, the “activation” value was 10.9%.
For the compound `COc1ccc(/C=N/NC(=O)Nc2ccc3nsnc3c2)c(OC)c1`, the “activation” value is -0.0419%.
As for `CC(C)CN(C(=O)CSc1nncn1C)C1CCS(=O)(=O)C1` (centres undefined), the “activation” value is 0.274%.
In the case of `Cc1ccn(CCC(=O)N2c3ccccc3CC2C)n1` (centres undefined), the “activation” value was -2.45%.
In the case of `C/C(N)=C(/C#N)C(=O)COC(=O)CNS(=O)(=O)c1ccc(C)cc1`, the “activation” value is -4.23%.
In the case of `O=C(c1ccc(F)cc1)N1CCC(n2nnc3ccccc32)CC1`, the Potency was 4.47 µM (active).
Take `O=C(Nc1nc2cc3c(cc2s1)OCCO3)c1cccc(S(=O)(=O)N2CCOCC2)c1`: the “activation” value is 14.3%.
Take `CC(C)C(NC(=O)c1c(F)cccc1F)C(=O)NCc1ccncc1` (centres undefined): the “activation” value is -0.474%.
Turning to `O=C(OCC(=O)N1CCc2ccccc21)C1CCCN1S(=O)(=O)c1ccc(Cl)cc1` (centres undefined), the “activation” value was -2.44%.
For `COCCn1c(C)cc(C2=NNC(=Nc3ccc(F)cc3)SC2)c1C`, the Potency was 2.51 µM (active).
On to `Cc1ccc(C(=O)CNc2ccc(F)cc2)cc1`, for which the “activation” value was -1.15%.
Take `CN(c1ccccc1)S(=O)(=O)c1cccc(NC(=O)Cc2ccc(Cl)cc2)c1`: the “activation” value was -2.82%.
Same read-out and setting: as for `OCCN1CCN(C(=S)c2ccc(-c3ccccc3)cc2)CC1`, the figure is -28%.
With `CC(=O)Nc1ccc(/C=N/NC(=O)c2cccs2)cc1`, the Potency is 2.51 µM (active).
As to `Brc1ccc(-c2csc(N/N=C/c3cccnc3)n2)cc1`, the “activation” value is 3.01%.
With `Cc1c(C=O)n(C)n(-c2ccccc2)c1=O`, the “activation” value was -2.37%.
On to `CN(CC(=O)NC1CCN(Cc2ccccc2)CC1)S(=O)(=O)c1ccc(Cl)s1`, for which the “activation” value was -7.49%.
On the same count and under the same terms, as for `O=C(/C=C\c1ccc2c(c1)OCO2)NC1(C(=O)Nc2ccc3c(c2)OCCO3)CCCCC1`, the figure is 0.617%.
Take `Cc1ccc(SCC(=O)c2cc(C)c(OC(=S)N(C)C)c(C)c2)cc1`: the Potency is 2.51 µM (active).
As to `CCOc1ccc(C(=O)NC2CCN(CC(=O)NCc3cccs3)CC2)cc1`, the “activation” value is 1.67%.
With `O=C1C=C(c2cc(C(F)(F)F)cc(C(F)(F)F)c2)C[C@@H](c2ccc3c(c2)OCO3)C1`, the “activation” value was -0.428%.
Regarding `COc1cc(CN2CCC(C(N)=O)CC2)ccc1OCc1ccccc1`, the Potency is 3.98 µM (active).
As for `CN(C(=O)C1CCOC1)c1nnc(-c2cccnc2)s1` (centres undefined), the “activation” value was 3.19%.
With `CNS(=O)(=O)c1ccc(C(=O)NCC(=O)NCCc2ccc3c(c2)OCCO3)cc1`, the “activation” value is 0.876%.
For `COc1ccc(C)cc1NC(=O)CCCN1C(=O)NC(C)(C)C1=O`, the “activation” value is -6.41%.
Turning to `N#CCCN(C(=O)COC(=O)C1CCN(c2ccc(C(F)(F)F)cn2)CC1)c1ccc(F)cc1`, the “activation” value was -1.26%.
With `O=C(Nc1ccc2sc3ccccc3c(=O)c2c1)c1ccccc1Cl`, the Potency is 3.16 µM (active).
Turning to `C=CCn1c(=O)c(C(=O)Nc2ncccc2O)c(O)c2ccccc21`, the “activation” value was 1.39%.
`c1cnc(Nc2nc(-c3ccc4ccccc4c3)cs2)nc1`: the Potency was 0.282 µM (active).
Take `O=C(CN1CCc2cc3c(cc2C1)OCCCO3)Nc1ccccc1`: the “activation” value was 0.0775%.
For the compound `CCCCn1c(N)c(N(CCC(C)C)C(=O)COC(=O)c2ccc(CC)cc2)c(=O)[nH]c1=O`, the “activation” value is -6.12%.
In the case of `Cc1c(NC(=O)c2cc(-c3ccc(Br)cc3)on2)c(=O)n(-c2ccccc2)n1C`, the “activation” value was 2.15%.
`Cc1ccn2cc(C(=O)NC3CCN(Cc4ccccc4)CC3)nc2c1`: the “activation” value is -3.61%.
Regarding `CC(C)(C)C(=O)CSc1ccc(S(=O)(=O)N2CCCC2)cn1`, the “activation” value is -4.16%.
`COc1cccc(-c2nc3cc(C)ccc3o2)c1`: the Potency is 3.16 µM (active).
`O=C(Nc1ccc(Cl)cc1)Nc1nnc(/C=C/c2ccccc2)s1`: the “activation” value was 4.26%.
On to `Cc1ccc2cc(/C=N/Nc3ccc(C(=O)O)cc3)c(Cl)nc2c1`, for which the Potency was 1.12 µM (active).
Turning to `CN(CC(=O)Nc1ccc(F)c(F)c1F)C(=O)C1CC(=O)N(C2CCCC2)C1` (centres undefined), the “activation” value is 0.171%.
On the same count and under the same terms, as for `Cc1ccnc(NC(=O)CNC(=O)c2ccccc2)c1`, the figure is 3.23%; as for `COc1ccc(CNC(=O)c2ccc(Br)s2)cc1OC`, 1.64%; as for `CCN(c1ccccc1)S(=O)(=O)c1cc(C(=O)NCc2ccccn2)ccc1C`, -1.04%.
Regarding `Cc1ccc(C(=O)c2c(NC(=O)c3ccccc3)sc(C)c2C)cc1`, the “activation” value is 0.539%.
For the compound `COc1ccc(-n2c(-c3ccc(OC)c(OC)c3)n[nH]c2=S)cc1`, the “activation” value was -0.837%.
For the compound `COC(=O)c1ccc(N2CCOCC2)c(NC(=O)c2ccc3c(c2)OCCO3)c1`, the “activation” value is -0.91%.
Turning to `C=CCSc1ccc(S(=O)(=O)N2CCN(C)CC2)cn1`, the “activation” value is 1.46%.
On to `C=CCSc1nnc(NC(=O)c2ccc(NC(C)=O)cc2)s1`, for which the “activation” value is 20.1%.
Regarding `N/C(=N\OC(=O)c1ccc([N+](=O)[O-])cc1)c1ccccn1`, the Potency is 0.355 µM (active).
With `CCN(CC)c1ccc(/C=N/NC(=O)CNC(=O)c2cccs2)cc1`, the “activation” value is 14.9%.
As for `O=C(NCCOc1ccccc1)c1ccccc1`, the Potency was 0.631 µM (active).
Consider `Cc1cccc(NS(=O)(=O)c2ccc(C)c(C(=O)NCC(c3ccccc3)N(C)C)c2)c1` (centres undefined), for which the “activation” value was -5.65%.
As to `CN(CC(=O)NCC(c1ccccc1)N1CCCC1)S(=O)(=O)c1ccc(Cl)cc1` (centres undefined), the “activation” value was 0.0445%.
Take `CSc1ccc(C#N)cc1NC(=O)c1cccc(Cl)c1`: the “activation” value is -7.05%.
`COc1cc(C(c2c(NC(=O)c3ccco3)sc(C)c2C)N2CCOCC2)cc(OC)c1OC` (centres undefined): the “activation” value was -2.41%.
Take `CC(=O)c1ccc(OC(=O)N2CCOCC2)cc1`: the “activation” value was 14%.
As for `CN(CC(=O)NC(=O)Nc1ccccc1F)Cc1ccccc1`, the “activation” value was 12%.
As to `Cc1nc(N2CCCCC2)sc1C=O`, the “activation” value was 0.38%.
For `O=C(Nc1ccccc1)c1ccc2c(c1)OCCCO2`, the Potency is 0.501 µM (active).
Turning to `Cc1csc2nc(COC(=O)c3cccc(N(C)C)c3)cc(=O)n12`, the Potency is 1.41 µM (active).
As for `COC(=O)/C(=C1\Oc2ccc(C(C)(C)C)cc2S1)C(F)(F)F`, the Potency is 3.55 µM (active).
For `Cc1cc2c(=O)n(C)c(SCC(=O)c3cc4ccccc4o3)nc2s1`, the “activation” value is 0.344%.
Consider `O=C(CCNC(=O)c1ccccc1)Nc1nc2ccccc2s1`, for which the “activation” value is 22%.
For the compound `O=C(Nc1ccccc1N1CCN(C(=O)c2ccccc2)CC1)c1ccc2c(c1)OCO2`, the “activation” value was -4.02%.
The same measure, in the same setting: the same measure for `O=C(Nc1cccc(S(=O)(=O)N2CCCCC2)c1)c1ccc2c(c1)OCO2`: -3.47%; for `CN1CCN(c2ccc(NC(=O)c3cc(Cl)c4c(c3)OCCO4)cc2)CC1`: 9.41%.
For `O=C(Nc1ccon1)c1nc[nH]c1C(=O)NCc1ccccc1`, the “activation” value is 0.0628%.
As for `COc1ccc(NC(=S)N2CCc3cc(OC)c(OC)cc3C2)cc1`, the “activation” value is -3.04%.
As to `Cc1cccc(-n2ncc3c(N4CCc5ccccc54)ncnc32)c1`, the Potency is 1.58 µM (active).
With `NS(=O)(=O)c1ccccc1NC(=O)c1c(O)c2ccccc2[nH]c1=O`, the Potency is 0.562 µM (active).
With `O=C(CNC(=O)c1cccs1)N/N=C/c1cccc(Br)c1`, the “activation” value is 6.34%.
With `Cc1ccsc1C(=O)N/N=C/c1ccc([N+](=O)[O-])cc1`, the Potency is 3.98 µM (active).
In the case of `CCOc1ccc(/C=N/Nc2nncc(-c3ccccc3)n2)cc1OC`, the “activation” value was 0.357%.
For the compound `Cc1ccc(F)cc1NC(=O)c1ccc2c(c1)OCO2`, the “activation” value is 10.7%.
Consider `Cc1ccc(OCCCC(=O)Nc2ccc3c(c2)OCCO3)cc1`, for which the “activation” value was -3.68%.
Consider `COc1ccc(-c2cc(C(=O)NCCCN3CCOCC3)no2)cc1`, for which the “activation” value was 1.31%.
Still for that read-out and setting: as for `COc1ccc(CCC(=O)N2CCN(S(=O)(=O)c3ccc(OC)cc3)CC2)cc1`, the figure is 0.281%; as for `Cc1cc(NC(=O)COc2ccc([N+](=O)[O-])cc2)no1`, -0.975%; as for `Cc1cccc(NC(=O)CN2CCN(CC(=O)NCC3(N4CCCCC4)CCCCC3)CC2)c1C`, 0.584%.
Take `c1ccc(-n2nc3ccccc3n2)cc1`: the “activation” value is -1.19%.
As for `CCCCCC(=O)Nc1ccc(-c2cn3cccnc3n2)cc1`, the “activation” value is 17.5%.
Still for that read-out and setting: as for `CC(=O)Nc1ccc(S(=O)(=O)Nc2cccc(NC(=O)C(C)(C)C)c2)cc1`, the figure is -2.66%; as for `O=C1C=C(c2ccnc3cc(Cl)ccc23)C[C@@H](c2ccc3c(c2)OCO3)C1`, -13.5%; as for `Cc1ccc(CNC(=O)c2cc(-c3ccccc3C)n(CC3CC(c4cccc([N+](=O)[O-])c4)=NO3)n2)cc1` (centres undefined), 0.216%.
As to `Cc1nc2ccc(NC(=O)C3CCCCC3)cc2s1`, the “activation” value is 19.3%.
On to `Cc1ccnc(N2C(=O)c3ccc([N+](=O)[O-])cc3C2=O)c1`, for which the “activation” value is -0.192%.
Consider `Cc1c(CCC(=O)O)c(=O)oc2cc3occ(-c4ccccc4)c3cc12`, for which the “activation” value was -1.45%.
Regarding `S=C(c1ccccc1)N1CCCC1`, the “activation” value was 2%.
The same measure, in the same setting: the same measure for `O=C(OCC(=O)N1CCCC1)c1ccc(Cl)nc1`: -2.27%.
In the case of `O=C(CSCc1ccccc1)N1CCc2ccccc21`, the Potency was 2.24 µM (active).
As to `CN(C)c1nnnn1-c1ccc(Cl)cc1`, the “activation” value is -5.32%.
